Records with an inconclusive call do not appear. Where a call stands in place of a potency, no number is given. Active and inactive are the calls of the source. Calls follow the shape of the dose curve; as a rule, active = well fitted cell-killing curve with a large enough effect; inconclusive = small, poorly fitted or top-dose-only effect, or effect the other way; inactive = flat fitted curve, though single readings scatter.
test system: HeLa; experiment: Primary qHTS to identify gynecologic anti-cancer compounds using libraries of approved drugs and bioactive compounds (AID 1345084); details: Gynecologic cancer cell panel viability, ATPlite luminescence, 48 h; series mostly up to 57.5 µM; also: nearly all actives have a fitted effect of over 55% in size
Text: National Center for Advancing Translational Sciences [NCATS] Assay Overview: Chemotherapeutic drug responses vary from cancer to cancer and from patient to patient. These variations could be caused by a number of factors including patient genomic background, tumor mutations, tumor heterogeneity, and aspects of drug treatment. Chemotherapeutic drug resistance is also a common issue and can lead to ineffective treatment and patient death. Here we have profiled the cell killing effects of thousands of compounds to characterize the responses in three gynecological cancers, identify cancer-selective compounds, and understand the diversity of responses to these compounds from pan-cancer suppressors to single cell line selective compounds. In this assay, we screened a 7,914 compound drug library that included approved drug and bioactive compounds in six ovarian, three cervical, and […] placental cancer cell lines using the ATPlite assay for cell viability. […] The cervical cancer cell lines included HeLa, Ca Ski, and C-33 A. The placental cancer cell lines included JEG-3. HEK 293T cells were used as the control cell line to determine the selectivity index. ATPlite is a luminescence based assay reliant on the conversion of a luciferase substrate to light in the presence of ATP. As a cytotoxic compound will suppress growth and decrease the number of cells, the concentration of ATP will decrease, and less light signal will be detected in the well.
Assay Protocol Summary: 1,000 cells in 4 uL of media were dispensed into white, solid bottom 1536-well plates using a Multidrop Combi (Thermo Scientific). The Assay plates were incubated for 16 hours at 37 C with 5% CO2 in assay plates, followed by the addition of 23 nL of DMSO or drug dissolved in DMSO. Each compound was assayed in five concentrations (0.092, 0.46, 2.3, 11.5, and 57.5 uM), using the automated Wako 1536 Pin Tool workstation and incubated at 37 C with 5% CO2 48 hours. 4 uL of ATPlite, the ATP monitoring reagent, was then added to the each well of the assay plates using the Multidrop Combi reagent dispenser followed by incubation for 15 minutes at room temperature. The resulting luminescence was measured using the ViewLux plate reader.
Potency is read from the fitted curve at half-maximal effect.

| SMILES | Potency |
| --- | --- |
| CCCc1nc(C)c2c(=O)[nH]c(-c3cc(S(=O)(=O)N4CCN(CC)CC4)ccc3OCC)nn12 | inactive |
| CN(CCOc1ccc(CC2SC(=O)NC2=O)cc1)c1ccccn1 (stereo not given) | inactive |
| CN(C)CCc1c[nH]c2ccc(CS(=O)(=O)N3CCCC3)cc12 | inactive |
| CCCOc1ccc(C(=O)OCCN(CC)CC)cc1N | inactive |
| CC(C)OC(=O)OCOP(=O)(CO[C@H](C)Cn1cnc2c(N)ncnc21)OCOC(=O)OC(C)C | inactive |
| CNNCc1ccc(C(=O)NC(C)C)cc1 | inactive |
| CC(C(=O)O)c1ccc2c(c1)CC(=O)c1ccccc1S2 (stereo not given) | inactive |
| CN1CCCC(n2nc(Cc3ccc(Cl)cc3)c3ccccc3c2=O)CC1 (stereo not given) | inactive |
| O=C(O)c1cc(=O)[nH]c(=O)[nH]1 | inactive |
| CCC(C)(C)c1ccc(CC(C)CN2C[C@@H](C)O[C@@H](C)C2)cc1 (stereo not given in full) | inactive |
| C[C@@H]1CN(c2c(F)c(N)c3c(=O)c(C(=O)O)cn(C4CC4)c3c2F)C[C@H](C)N1 | inactive |
| CCCc1cc(C(N)=S)ccn1 | inactive |
| NC(=O)c1cccnc1 | inactive |
| CCN(C)C(=O)Oc1cccc([C@H](C)N(C)C)c1 | inactive |
| COc1nc(N)nc2c1ncn2[C@@H]1O[C@H](CO)[C@@H](O)[C@@H]1O | inactive |
| NS(=O)(=O)c1cc2c(cc1Cl)NC(C(Cl)Cl)NS2(=O)=O (stereo not given) | inactive |
| CC1(C)[C@H](C(=O)O)N2C(=O)C[C@H]2S1(=O)=O | inactive |
| CCOC(=O)[C@H](CCc1ccccc1)N[C@H]1CS[C@H](c2cccs2)CN(CC(=O)O)C1=O | inactive |
| Cc1nnc(C(=O)NC(C)(C)c2nc(C(=O)NCc3ccc(F)cc3)c(O)c(=O)n2C)o1 | inactive |
| CC(C)Cn1cnc2c(N)nc3ccccc3c21 | inactive |

| SMILES | Potency |
| --- | --- |
| COc1ccccc1OCC(O)COC(N)=O (stereo not given) | inactive |
| CCn1cc(C(=O)O)c(=O)c2cc(F)c(N3CCNCC3)nc21 | inactive |
| O=C(O)c1cn(C2CC2)c2cc(N3CCNCC3)c(F)cc2c1=O | inactive |
| COc1ccc(-c2ccc3cc(C(=O)O)ccc3c2)cc1C12CC3CC(CC(C3)C1)C2 | inactive |
| COc1cc(NS(=O)(=O)c2ccc(N)cc2)nc(OC)n1 | inactive |
| COC(=O)Nc1nc2ccc(S(=O)c3ccccc3)cc2[nH]1 (stereo not given) | 2.82 µM (active) |
| CC[C@H](NC(C)C)[C@H](O)c1ccc(O)c2[nH]c(=O)ccc12 | inactive |
| CC(C)(C#N)c1cc(Cn2cncn2)cc(C(C)(C)C#N)c1 | inactive |
| COc1cc([C@@H]2c3cc4c(cc3[C@H](O)[C@H]3COC(=O)[C@H]23)OCO4)cc(OC)c1OC | 0.1 µM (active) |
| C[C@]12C=CC(=O)C=C1CC[C@@H]1[C@@H]2C(=O)C[C@@]2(C)[C@H]1CC[C@]2(O)C(=O)CO | inactive |
| NC(N)=NC(N)=NCCc1ccccc1 | inactive |
| CCCCCCNC(=O)n1cc(F)c(=O)[nH]c1=O | inactive |
| CCOC(=O)[C@H](CCc1ccccc1)N[C@H]1CCc2ccccc2N(CC(=O)O)C1=O | inactive |
| COc1cccc(N(C)C(=S)Oc2ccc3c(c2)CCCC3)n1 | inactive |
| COC(=O)Nc1nc2ccc(Sc3ccccc3)cc2[nH]1 | 2.24 µM (active) |
| CC(C)OC(=O)C(C(=O)OC(C)C)=C1SC=CS1 | inactive |
| Cn1c(=O)c2c(ncn2CC(O)CO)n(C)c1=O (stereo not given) | inactive |
| CCOCC(O)COc1ccc(NC(=O)CC[S+](C)C)cc1 (stereo not given) | inactive |
| CNS(=O)(=O)Cc1ccc2[nH]cc(CCN(C)C)c2c1 | inactive |
| CCn1cc(C(=O)O)c(=O)c2cc(F)c(N3CCNCC3)cc21 | inactive |

From PubChem BioAssay (NCATS)
